According to PubChem BioAssay (NCI):
Compounds without any hit were thinned out: in the full panel of roughly 79,000, 15% have a hit. No stated cut-off is given here; in the data, active means growth inhibition above about 70%; inactive means the rest.

Columns and labels:
[1] = NCI Yeast Anticancer Drug Screen. Data for the rad50 strain (AID 155);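 further: 0% = growth of vehicle-only cultures of the same strain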; conditions: S. cerevisiae rad50 strain growth inhibition; at 50.0 µM; active compounds read high
How it was run: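 Relative growth inhibition (compound vs vehicle) was measured in yeast with a defined repair-gene alteration.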

[2] = NCI Yeast Anticancer Drug Screen. Data for the mec2-1 strain (AID 157); conditions: S. cerevisiae mec2-1 strain, at 50.0 µM, active compounds read high
How it was run: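 Using mec2-1 yeast: add compound, measure growth, express inhibition versus vehicle-treated cultures.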

[3] = NCI Yeast Anticancer Drug Screen. Data for the sgs1 mgt1 strain (AID 161);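 further: 0% = growth of cultures given vehicle only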; conditions: S. cerevisiae sgs1 mgt1 strain, at 50.0 µM, active compounds read high
How it was run: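 This yeast growth screen uses a strain with defined DNA-repair lesions; compound-treated growth is compared with vehicle-treated growth.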

[4] = NCI Yeast Anticancer Drug Screen. Data for the cln2 rad14 strain (AID 165);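 further: 0% = growth equal to vehicle treated cultures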; conditions: S. cerevisiae cln2 rad14 strain, at 50.0 µM, active compounds read high
How it was run: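 Yeast strain cln2 rad14, bearing defects in cell cycle control and DNA repair, serves as the test system; values reflect growth inhibition compared with vehicle.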

[5] = NCI Yeast Anticancer Drug Screen. Data for the bub3 strain (AID 167); conditions: S. cerevisiae bub3 mutant strain, at 50.0 µM, active compounds read high
How it was run: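 Screening used yeast with an engineered genetic alteration affecting cell cycle control. Compound-exposed cultures were compared with vehicle cultures, and reduced growth was taken as inhibition.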

[6] = NCI Yeast Anticancer Drug Screen. Data for the mlh1 rad18 strain (AID 175); conditions: S. cerevisiae mlh1 rad18 strain growth inhibition; at 50.0 µM; active compounds read high
How it was run: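 Steps: expose repair-defective yeast to compound; measure growth; express inhibition against vehicle-treated controls.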

Measured: growth inhibition

O=C1CCCc2c1cc1c3c(cccc23)CC1
inactive: [1] -9.9% | [2] -23.2% | [3] 0.7% | [4] -15.6% | [5] 9.8% | [6] -1.85%

CC(C)CC(NC(=O)OC(C)(C)C)C(=O)O (centres undefined)
inactive: [1] -44.6% | [2] -51.7% | [3] -9.6% | [4] 14.6% | [5] -29.2% | [6] -16.9%

CCO/C=C1/N=C(c2ccc3ccccc3c2)OC1=O
inactive: [1] 35.9% | [2] 9.8% | [3] 13.3% | [4] -23.7% | [5] -32.2% | [6] 14%

Cc1nc(N(C)C)oc(=O)c1Cc1ccccc1
inactive: [1] -0.9% | [2] 18.6% | [3] 17.4% | [4] -8.8% | [5] 20.6% | [6] 6.2%

OC1COC(C2CCCO2)OC1 (centres undefined)
inactive: [1] 10.4% | [2] -6.2% | [3] -2.35% | [4] 1.35% | [5] -13.7% | [6] 11.8%

N#CC(N)(C(=O)C(=O)NCCCNC(=O)C(=O)C(N)(C#N)c1ccc(Cl)cc1)c1ccc(Cl)cc1 (centres undefined)
inactive: [1] -37% | [2] -1.45% | [3] -32.4% | [4] -18.6% | [5] -35.1% | [6] -28.7%

CSC1(C)C(=O)Nc2cccc([N+](=O)[O-])c21 (centres undefined)
inactive: [1] -9.85% | [2] -20.1% | [3] 1% | [4] -7.5% | [5] 11.8% | [6] 2.45%

Cn1c(=O)oc2cc(C(=O)CN3CCN(Cc4ccc5c(c4)OCO5)CC3)c(Cl)cc21
inactive: [1] 29.5% | [2] 26.4% | [3] 61.8% | [4] 26.1% | [5] 53.4% | [6] 23.1%

CN(/N=C\c1ccccc1)C(c1ccccc1)N(C)/N=C/c1ccccc1 (centres undefined)
inactive: [1] -6.45% | [2] -8.3% | [3] 15.2% | [4] -11.7% | [5] -17.3% | [6] -2.8%

COc1ccc(C2=Nc3cccc4c3N(CCC4)C2c2ccc(OC)cc2)cc1 (centres undefined)
inactive: [1] 0.45% | [2] 2.45% | [3] 3% | [4] 7.6% | [5] -2.95% | [6] 4.8%

COc1cc(C2c3c(oc4ccccc4c3=O)Oc3oc4ccccc4c(=O)c32)cc(OC)c1O
inactive: [1] -17.4% | [2] 4.65% | [3] 5.25% | [4] 31.9% | [5] -0.3% | [6] -13.1%

CCCCNc1ccccc1
inactive: [1] 30.4% | [2] 6.3% | [3] 28.8% | [4] -21% | [5] -6.25% | [6] 42.5%

CN1c2ccc(C3N(C(=O)C(F)(F)F)C=CN3C(=O)C(F)(F)F)cc2Sc2cc(C3N(C(=O)C(F)(F)F)C=CN3C(=O)C(F)(F)F)ccc21
inactive: [1] -3.65% | [2] 1.15% | [3] -2% | [4] -6.9% | [5] 1.05% | [6] 19.9%

COc1ccc2c(=O)c(S)coc2c1
inactive: [1] 35.8% | [2] 36.5% | [3] 22.3% | [4] 9% | [5] -1.15% | [6] 41%

N=c1oc2cc(O)ccc2cc1C(=O)NCc1ccccc1
inactive: [1] 17.8% | [2] 27.4% | [3] -2.9% | [4] 20.4% | [5] -8.25% | [6] -7.15%

CCOC(=O)C(C#N)C1CCCC(C)CC1 (centres undefined)
inactive: [1] 13% | [2] 6.5% | [3] 3.5% | [4] 2.65% | [5] 34.1% | [6] 7.55%

CNc1ccc([N+](=O)[O-])cn1
inactive: [1] 19.9% | [2] -13.4% | [3] 31.6% | [4] 8.75% | [5] 19.9% | [6] 4.15%

NC(=O)CCCC(=O)c1cccc([N+](=O)[O-])c1
inactive: [1] -14.2% | [2] 2.2% | [3] -16.9% | [4] -42.9% | [5] -1.25% | [6] -25.4%

N#CC(C#N)CN(C1=NCCO1)c1cccc2c1CCCC2
inactive: [1] -16.6% | [2] 8.4% | [3] -3.6% | [4] -24.6% | [5] -12.4% | [6] 14.3%
